Screening results as filed in PubChem.
Most compounds without a hit are left out; they make up all but 3.8% or so of the library.
Cardio protect: protects H9c2 cardiomyocytes from peroxide injury; H2O2 injury protection, ATPLite, 2 h; protection from H2O2 cell death, % at 20 µM; 0.63% of 360,000 active; AID 588492;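 active = compounds giving at least 50% protection of heart cells from peroxide-induced death in the single-dose screen, raw or plate-pattern-corrected value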
FAS TE block: blocks the thioesterase domain of human fatty acid synthase; P49327; recombinant FAS-TE, OMFH fluorogenic substrate, fluorescence endpoint; inhibition, % at 15 µM; 0.67% of 360,000 active; AID 602261;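 active = compounds whose normalised, plate-corrected inhibition of enzyme fluorescence in the single-dose primary screen is 50% or more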
SUMO Mot1 rescue: inhibitors of SUMOylation pathway: yeast Mot1-301 growth rescue. S. cerevisiae Mot1-301 growth rescue, ATP luminescence, 38.5C; percent above DMSO median, 100 means doubled. growth rescue, % at 18.8 µM. 1% of 320,000 active. AID 2716;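 active = every valid replicate shows activation above 250% relative to neutral control wells; inactive = the rest, any valid replicate at or below 250%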
MPTP block: permeability transition pore inhibition | isolated mouse mitochondria, Ca2+ swelling absorbance, 30 min | inhibition, % at 10 µM | 1.4% of 360,000 active | AID 602449;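 active = inhibition of 50% or more, scaled per plate between neutral and stimulator controls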
aDG glyco act: increases alpha dystroglycan glycosylation; Pro5-aDG cells, alpha-DG glycosylation AlphaScreen (IIH6); 0% Pro5, 100% B10-LARGE cell signal; activation, % at 10 µM; 0.22% of 360,000 active; AID 624168;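 active = activation of at least 8% versus controls, or a plate z-score of at least 8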;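 note: Pro5 are CHO cells carrying HIG-tagged alpha-DG that lacks glycosylation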
CR mimetic SO: caloric restriction mimetics inhibiting age-related superoxide in yeast; S. cerevisiae aged cells, superoxide DHE fluorescence; stronger effect = lower value; 0.18% of 330,000 active; superoxide response (% of plate mean), % at 10 µM;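 active = superoxide response under a set limit, about three screen SD below normal, cut at about 65% in these data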;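 note: yeast aged for seven days with compound at 30 °C before DHE staining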
Yeast Mot1 SUMO: yeast SUMO pathway inhibition in dose response | shares compounds with SUMO Mot1 rescue | S. cerevisiae Mot1-301 galactose growth, ATP luminescence, 24 h; -100 = growth of slx-deleted rescue strain | growth activity, percent, % at 42 µM | 2,300 tested, under 10 active | AID 493004;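 active = Signal drops as the depositor expects, and the fitted half-maximal dose is no more than ten times the top valid tested dose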;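 note: more negative values mean stronger growth rescue toward the control strain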
Each line names hits and unclear results; the compound was inactive in the other large screens (follow-up assays come after a bar, where shown).

NC(=O)c1ccccc1N=Cc1cccnc1	none
Cc1cccc(C)c1OCC(=O)N1CC2(C)CC1CC(C)(C)C2 (stereo not given)	none
O=C1c2ccccc2NC(c2ccccc2O)N1O (stereo not given)	Cardio protect 52.5, SUMO Mot1 rescue 383.8 | Yeast Mot1 SUMO inactive
Cc1sc2ncnc(N3CCC(C(=O)NNC(=O)COc4ccccc4F)CC3)c2c1C	SUMO Mot1 rescue 422.1 | Yeast Mot1 SUMO inactive
O=c1nc2ccc(Cl)cn2c2ccc(S(=O)(=O)N3CCOCC3)cc12	SUMO Mot1 rescue 577 | Yeast Mot1 SUMO inactive
Cc1ccc(C)c(N2CCN(C(=O)c3cc(S(=O)(=O)N4CCCC4)cn3C)CC2)c1	none
COc1ccc(C2=Nn3c(nnc3-c3ccco3)SC2)cc1	SUMO Mot1 rescue 533 | Yeast Mot1 SUMO inactive
Cc1ccc(NC(=O)COc2ccc3c(c2)OCO3)c(Cl)c1	none (no result: SUMO Mot1 rescue)
CC1(C)C2CC=C(/C=N/NC(=S)Nc3cccnc3)C1C2 (stereo not given)	SUMO Mot1 rescue 744.5 | Yeast Mot1 SUMO inactive
COC(=O)c1sccc1NC(=O)c1cnc2cc(C)nn2c1C	none (no result: SUMO Mot1 rescue)
CN(C)S(=O)(=O)c1ccc(C(=O)NCC(C)(C)CN=C2NS(=O)(=O)c3ccccc32)cc1	none
CC(=O)Nc1ccc(-c2ccnc3c2CC(C)(C(=O)NCC2CCOCC2)O3)cc1 (stereo not given)	none (no result: SUMO Mot1 rescue, CR mimetic SO)
Cc1cccc(C)c1NC(=O)C(c1cc2ccccc2o1)N1CCN(C)CC1 (stereo not given)	none (no result: Cardio protect, FAS TE block, SUMO Mot1 rescue, CR mimetic SO)
CCCCNS(=O)(=O)c1ccc(OC)cc1	SUMO Mot1 rescue 495.5 | Yeast Mot1 SUMO inactive
Cc1cccc(CSc2ccc(-c3ccco3)nn2)c1	SUMO Mot1 rescue 667.5 | Yeast Mot1 SUMO inactive
Cc1ccc(-n2nnc3c(=O)n(Cc4cc(C)ccc4C)cnc32)cc1	none
CCOC(=O)C1=CN(CC)S(=O)(=O)NC1CC (stereo not given)	none (no result: SUMO Mot1 rescue)
COC(=O)Nc1ccc(S(=O)(=O)N2CCCC(C(=O)NC3CCS(=O)(=O)C3)C2)cc1 (stereo not given)	SUMO Mot1 rescue 387.0 | Yeast Mot1 SUMO inactive
O=C(COc1cnc2ccccc2n1)NCCC1=CCCCC1	SUMO Mot1 rescue active | Yeast Mot1 SUMO inactive
Cc1ccc(OCC(=O)NCCNC(=O)COc2ccc(C)cc2)cc1	none
O=C(Cc1nnc(NC(=O)Nc2ccc(F)cc2)s1)Nc1ccccc1	none
CCOC(=O)[C@]12CCCC=C1N(Cc1cccc3ccccc13)C(=O)[C@H](CC(=O)NCCCOC)C2	none (no result: Cardio protect, SUMO Mot1 rescue, CR mimetic SO)
COc1cccc(/C=N/NC(=O)CCn2cnc3ccccc32)c1	SUMO Mot1 rescue 479 | Yeast Mot1 SUMO inactive
CC(C)NC(=O)c1ccccc1-c1ccccc1	SUMO Mot1 rescue 467.5 | Yeast Mot1 SUMO inactive
Cc1cccc(S(=O)(=O)N(C)C[C@H]2OCc3cn(nn3)CCCC(=O)N([C@H](C)CO)C[C@@H]2C)c1	none (no result: SUMO Mot1 rescue, CR mimetic SO)
Cc1cccc(NC(=O)CSCC(=O)N2CCCc3ccccc32)c1	SUMO Mot1 rescue 503 | Yeast Mot1 SUMO inactive
CN(C)C(=O)c1cc(Cl)ccc1Sc1cc(Cl)ccc1Cl	none
O=C(Nc1ccc(F)cc1)c1ccc(CSc2ccc(Cl)cc2)o1	none
COc1ccccc1CC(=O)Nc1ccccc1O	none
O=C(NNC(=O)c1csc(N2CCOCC2)n1)c1ccc(Cl)nc1	SUMO Mot1 rescue 451.8 | Yeast Mot1 SUMO inactive
Cc1occc1-c1nnc(SCC(=O)N2CCN(c3ccccc3)CC2)n1C	SUMO Mot1 rescue 495 | Yeast Mot1 SUMO inactive
O=C(c1ccc2c(c1)CCC2)N1CCN(Cc2ccccc2)CC1	none (no result: SUMO Mot1 rescue, CR mimetic SO)
COc1cccc(CNC(=O)C2CCN(S(=O)(=O)N3CCC4(CC3)OCCO4)CC2)c1	none
O=C(CCSc1nnc(-c2ccncc2)o1)Nc1ccc(Cl)cc1	SUMO Mot1 rescue 450 | Yeast Mot1 SUMO inactive
Cc1nc(NCc2ccc(S(N)(=O)=O)cc2)c2c(C)c(C)sc2n1	none
O=C(Nc1ccc(F)cc1)c1ccc(CSc2ccccc2)o1	SUMO Mot1 rescue active | Yeast Mot1 SUMO inactive
CSCCC(NS(=O)(=O)c1ccc(C)cc1)C(=O)N1CCCCCCC1 (stereo not given)	none
CCOC(=O)C1=CCN(S(=O)(=O)c2ccc(F)cc2)C1c1ccc(F)cc1 (stereo not given)	none (no result: Cardio protect, FAS TE block, SUMO Mot1 rescue, CR mimetic SO)
CN1C(=O)c2cccc3c(Cl)ccc(c23)C1=O	SUMO Mot1 rescue 610.5 | Yeast Mot1 SUMO inactive
CS(=O)(=O)N1CCCC(C(=O)Nc2ccc(F)cc2F)C1 (stereo not given)	SUMO Mot1 rescue active | Yeast Mot1 SUMO inactive
Cc1cc(C(=O)NNc2ccc(F)cc2)no1	none
CSCCC(C(=O)Nc1c(C)cccc1C)n1c(-c2cc(C)cs2)nc2ccccc21 (stereo not given)	none (no result: Cardio protect, FAS TE block, SUMO Mot1 rescue, CR mimetic SO)
CCN(CC)S(=O)(=O)c1ccc(N2CCCC2)c(C(=O)OCC(=O)Nc2cc(C)on2)c1	SUMO Mot1 rescue 543.7 | Yeast Mot1 SUMO inactive
Cc1nc2ccccc2c2ncccc12	SUMO Mot1 rescue 613.3 | Yeast Mot1 SUMO inactive
COc1ccc(-c2nnc(SCC(C)C)o2)cc1	SUMO Mot1 rescue 584.2 | Yeast Mot1 SUMO inactive
O=Cc1ccccc1OCCN1CCCC1=O	SUMO Mot1 rescue 734 | Yeast Mot1 SUMO inactive
Cc1ccccc1OCC(=O)Nc1ccncc1	none
Cc1[nH]c(C)c(S(=O)(=O)N2CCN(c3ccccc3)CC2)c1C(=O)N1CCCCC1	none
COCCNC(=O)C(=O)N/N=C(\C)CC(=O)Nc1cccc(C(F)(F)F)c1	SUMO Mot1 rescue 444.9 | Yeast Mot1 SUMO inactive
CCn1cnc2sc(-c3ccccc3)cc2c1=O	SUMO Mot1 rescue 412 | Yeast Mot1 SUMO inactive
COc1ccc(N2CCc3c(C)nc4c(OC)cc(OC)cc4c32)cc1	none
COc1cc(NC(=O)c2cccs2)c(OC)cc1NC(=O)Nc1ccc(F)cc1	none
CCCNC(=O)Cn1nc(C)n2c(cc3cc(F)ccc32)c1=O	SUMO Mot1 rescue active | Yeast Mot1 SUMO inactive
CCOc1ccccc1N(CC(=O)Nc1ccccc1C(=O)N1CCCC1)S(C)(=O)=O	SUMO Mot1 rescue 586.3 | Yeast Mot1 SUMO inactive
Cc1ccc(S(=O)(=O)c2nc(/C=C/c3ccccc3)oc2N2CCC(C(N)=O)CC2)cc1	none (no result: SUMO Mot1 rescue, CR mimetic SO)
O=C(CSc1nnc(NC(=O)c2c(F)cccc2F)s1)NC1CCCCC1	none
O=C(COc1ncnc2c(Cl)cc(Cl)cc12)NCCC1=CCCCC1	SUMO Mot1 rescue 420 | Yeast Mot1 SUMO inactive
CCCCOc1ccc(C(=O)N/C(=C/C=C/c2ccccc2)C(=O)NCCCO)cc1	none
Cc1c(C(=O)Nc2cccc(F)c2)cnn1-c1ccccc1	SUMO Mot1 rescue 805 | Yeast Mot1 SUMO inactive
CCC(C)NC(=O)CSc1nc(-c2cccs2)cc(C(F)(F)F)n1 (stereo not given)	none
